Pf Dd2 inh: qHTS Primary assay for Inhibitors of Plasmodium falciparum Dd2 growth in vitro; Potency, µM (highest dose often 28.9 µM), without a hit: at the top dose activity, negative = inhibition, most hits filed as inhibitors; hit rate 4.3% among 120,000; AID 1347417, 2020; P. falciparum Dd2 growth, SYBR Green, 72 h; active means well fitted inhibition curve with a large enough effect;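 further: plate controls were DMSO vehicle for no effect and reference drug for full effect; nearly all actives have a fitted effect of over 65% in size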
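Readout: SYBR Green fluorescence, 485 nm excitation, 535 nm emission, after ~16 h lysis at 37C. Before that, Dd2-infected red cells (2.5% hematocrit) grew 72 h with compound, 29 uM top final concentration.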
Numbers without * were called inactive; i = inactive; [ ] = remark or other dose. Only a selection was taken, and hits are over-represented in it overall. Potency means the concentration at half of the fitted maximal effect.

SMILES | Pf Dd2 inh
COc1ccccc1-c1cc(C(=O)N2CCCC2)nn2cccc12 | 0.1%
O=C1[C@@H]2C[C@@H](CN2C(=O)c2ccc(C(F)(F)F)cc2)Oc2ccccc2N1Cc1ccccc1 | i
Cn1nnnc1SCCCNCc1cc(Cl)ccc1OCc1ccccc1 | 7.94µM*
COc1ccccc1-c1ccc2ncc(Nc3ccc4c(c3)OCO4)n2n1 | -4.7%[44.1 µM]
O=C(/C=C/c1cn(CC(O)CN2CCCCCC2)c2ccccc12)c1ccccc1 (stereo not drawn) | 10µM*
COc1ccc(Br)c2c1-c1nc(NC(=O)c3ccccc3F)sc1C2 | 46.6%
CCSc1ncc(-c2c(-c3ccccc3)ncn2CC[C@@H](C)CO)cn1 | -25.8%
CCN1C(=O)C2(CCN(S(=O)(=O)c3cccc(C)c3)CC2)c2ccccc21 | i
CCOC(=O)c1c(NC(=O)c2ccc(F)cc2)sc2c1CCC(CC)C2 (stereo not drawn) | 20.2%
Cc1ccccc1CN1CCc2nc(C(=O)Nc3ccccc3)oc2CC1 | -14.8%[44.1 µM]
CCCCn1c(CN(C)C(C)c2ccccc2OC)cnc1S(=O)(=O)CC (stereo not drawn) | 8.91µM*
COc1cccc(C2C(C(=O)Nc3ccccc3)=C(C)Nc3nnnn32)c1OC (stereo not drawn) | -24.9%
CC(=O)c1cccc(NC(=O)O[C@@H]2CO[C@H]3[C@@H]2OC[C@@H]3NC(=S)NC2CCCCC2)c1 | i
CCC(CC)C(=O)NC[C@@H]1C=C(C)[C@H](Cc2nc3ccc(C)cc3[nH]2)C[C@H]1C(C)C | -11.8%[44.1 µM]
O=C(CCC1CCN(C(=O)[C@H]2C[C@@H]3C=C[C@H]2C3)CC1)N1CCC(Cc2ccccc2)CC1 | -11.6%
O=C(c1ccc2c(c1)N(Cc1ccc(F)cc1)C(=O)c1ccccc1S2(=O)=O)N1CCN(Cc2ccccc2)CC1 | i
CCOC(=O)c1ccc(NC(=O)c2cc3c([nH]c2=O)CC(c2ccccc2)CC3=O)cc1 (stereo not drawn) | -9.7%
CCNC(=O)N1CCCC(Cc2noc(-c3cnccn3)n2)C1 (stereo not drawn) | 12.2%
CS(=O)(=O)N1CCCN(C(=O)C2CCCCC2)c2ccccc21 | 32.9%
O=C(C1CC1)N1Cc2ccccc2NC(=O)C12CCNCC2 | 20.0%
COc1ccccc1-c1nc2cc(NC(=O)c3ccccc3Cl)ccc2o1 | 1.2%
CCc1noc(-c2cn(C3CCN(C(=O)c4cc(C5CC5)[nH]n4)C3)nn2)n1 (stereo not drawn) | -2.5%
Cc1ccc(CNC(=O)CCCN2C(=O)CCn3nc(-c4cccn4C)cc32)cc1 | 5.01µM*
CN(C)C[C@@H]1CN(c2ccncn2)C[C@H]1NC(=O)c1cc(Cl)ccc1F | i
Cc1noc2ccc(-c3ccc(CO)cc3)nc12 | 2.4%[44.1 µM]
SMILES | Pf Dd2 inh
O=C1CCSC2(C(=O)N(Cc3ccc(F)cc3)c3ccccc32)N1c1ccc(F)c(F)c1 (stereo not drawn) | -6.0%
Cc1ccc(-n2nc(C)c([C@H]3C=C[C@@H](OC(=O)Nc4cccc(F)c4)C3)c2C)cc1Cl | 11.2µM*
CCc1ccccc1NC(=O)CSc1nc2n[nH]c(C)c2c(=N)n1-c1cccc(C)c1 | -10.3%
CCOc1ccccc1CNCCSc1nnnn1C | i
CCN1CCN(CCCNC(=O)Cn2c(-c3cccs3)cc3cc(Cl)ccc32)CC1 | 11.2µM*
CCNC(=O)[C@@H]1C[C@@H](O)CN1C1CCN(C(=O)c2cccc(OC)c2)CC1 | -10.8%
Cc1nn(-c2ccc(C(C)(C)C)cc2)c(C)c1[C@@H]1C=C[C@@H](NC(=O)NC(C)C)C1 | 10µM*
Cc1ccccc1NC(=O)N1CCC(N2CCCC(C(=O)N3CCCC3)C2)CC1 (stereo not drawn) | -9.2%
CCc1nnc2ccc(NC(C)C)nn12 | 2.0%
CNCc1ccc(C(F)(F)F)cc1 | -1.4%[44.1 µM]
O=C(c1ccc(F)cc1)N1CCC(C(=O)O)(c2ccccc2)CC1 | 2.6%
COCc1nc(C2CCNC2)no1 (stereo not drawn) | 10.4%
COc1ccc2c(c1)CN(Cc1ccc(C(F)(F)F)cc1)CC[C@H]1COC(=O)N21 | i
CCOc1cccc(CN(C)C(=O)CN2CC3(CCN(C)CC3)CC2=O)c1 | -20.2%
Cc1ccc(C(=O)N2CCn3c(nnc3C3CCCNC3)C2)cc1 (stereo not drawn) | 6.2%[44.1 µM]
COc1cccc(Nc2csc(CN3CCCC(C)(NC(C)=O)C3)c2)c1 (stereo not drawn) | 7.94µM*
COc1cccc(C(=O)Nc2cc(-c3ccccc3)no2)c1 | -1.0%
O=C1NC(=NC2CCCCC2)C2(CCN([S+](=O)([O-])c3ccsc3)C2)N1c1cccnc1 (stereo not drawn) | 5.2%
COc1ccc(CN2CCC3(Cc4ccccc4CNC3=O)C2)cc1F (stereo not drawn) | -21.1%
Cc1ccc(C(=O)N2CCCCCCNC(=O)[C@@H]3C[C@@H](C(=O)N4CCc5ccccc5C4)C[C@@H]32)s1 | 7.94µM*
COc1ccc(C2(C(=O)N3CCC(CC(=O)NC4CC4)C3)CC2)cc1 (stereo not drawn) | 26.4%
Cc1ccc(S(=O)(=O)NC[C@H]2O[C@@H](CC(=O)NCc3ccc(F)cc3)[C@H](O)[C@@H]2O)cc1 | 20.9%
COC(=O)CCNC(=O)C1CN(S(=O)(=O)c2ccccc2)CC12CCCCC2 (stereo not drawn) | -15.8%
O=C(c1ccc(Br)o1)N1CC2CC(C1)[C@H]1CCCC(=O)N1C2 (stereo partly drawn) | 9.6%
CCOc1ccccc1NC(=O)CN1C=C(C(=O)OC)C(C)=NS1(=O)=O | 14.8%
SMILES | Pf Dd2 inh
CN1c2cc(C(=O)Nc3ccccc3)ccc2C(=O)N2CCCCC21 (stereo not drawn) | i
COCCNC(=O)[C@@H]1C[C@@H](c2ccc(F)cc2)N([S+](=O)([O-])c2cccnc2)C1 | -3.0%[44.1 µM]
CCCCN(CCCC)CCNC(=O)c1cn(CC)c2ccc(S(=O)(=O)N3CCc4ccccc4C3)cc2c1=O | -25.1%
O=C(c1cccc(OC(F)(F)F)c1)N1CCC(c2n[nH]c(=O)n2-c2ccccc2)CC1 | -15.3%
O=C1N(c2ccccc2)c2ccccc2C12CCN([S+](=O)([O-])c1ccccc1)C2 (stereo not drawn) | 7.94µM*
Cc1nn(-c2ccc(F)cc2)c(C)c1[C@@H]1C=C[C@@H](NS(=O)(=O)c2cccs2)C1 | i
Cc1ccc(CNC(=O)c2cc3cn(C(C)C)cc3s2)o1 | i
CCCCN(CC)CCCNC(=O)c1cc2c(=O)[nH]c3ccccc3c2n1C | 8.91µM*
CC[C@H]1CN(Cc2ccc(OC)cc2O)CC[C@H]1CC(=O)N1CCOCC1 | 7.94µM*
Cc1ccc(C(=O)NCc2nnc3c(-c4nc(C5CC5)no4)cccn23)cc1C | -13.1%
O=C(CCC1CCN(S(=O)(=O)c2ccccc2)CC1)NC1CCCCCC1 | -10.6%
Cc1ccc2c(=O)cc(C(=O)Nc3sc4c(c3C(=O)NCc3ccco3)CCC4)oc2c1C | 38.3%
COc1ccccc1CCNC(=O)C1CCN(c2nnc(C)c3c(C)n(-c4ccc(C)cc4)nc23)CC1 | 6.31µM*
O=S(=O)(c1ccccc1)N1CCC(n2cnnc2C2CC2)CC1 | 9.7%
CNC(=O)[C@@H]1CNC[C@H]1C1CCN(C)CC1 | 9.8%
CN(C)c1ccc(CN[C@H]2C[C@H]3C(=O)NC[C@@H](CCC(=O)Nc4ccccc4)N3C2)cc1 | -4.9%
COc1ccccc1CN1CCCC(CN(CCN(C)C)C(=O)c2ccccc2OC)C1 (stereo not drawn) | i
CC(C)(C)c1[nH]nc2c1C(c1ccnc3ccccc13)CC(=O)N2 (stereo not drawn) | -11.7%

Compound activity deposited in PubChem BioAssay by National Center for Advancing Translational Sciences (NCATS).
